The list is not random: actives were taken first. Their share in the collection is about 1.6%.
KCNQ2 enhance: KCNQ2 (rat) channel potentiation; O88943; CHO-K1 KCNQ2, FluxOR thallium flux fluorescence; hits give high values; B-score at 10 µM; 310,000 tested, 0.54% active; AID 2239;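 active = fluorescence ratio B-score at least 3 SD of library B-scores, with initial fluorescence B-score within 3 of them, cut at about 5.3 in these data; same plate scores as AID 2156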;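 also: B-score of peak minus minimum over baseline fluorescence ratio after K+ and Tl+ stimulus; positive B-score means potentiation of KCNQ2 with more thallium influx and brighter signal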
Target sequence (O88943 whole entry, looked up): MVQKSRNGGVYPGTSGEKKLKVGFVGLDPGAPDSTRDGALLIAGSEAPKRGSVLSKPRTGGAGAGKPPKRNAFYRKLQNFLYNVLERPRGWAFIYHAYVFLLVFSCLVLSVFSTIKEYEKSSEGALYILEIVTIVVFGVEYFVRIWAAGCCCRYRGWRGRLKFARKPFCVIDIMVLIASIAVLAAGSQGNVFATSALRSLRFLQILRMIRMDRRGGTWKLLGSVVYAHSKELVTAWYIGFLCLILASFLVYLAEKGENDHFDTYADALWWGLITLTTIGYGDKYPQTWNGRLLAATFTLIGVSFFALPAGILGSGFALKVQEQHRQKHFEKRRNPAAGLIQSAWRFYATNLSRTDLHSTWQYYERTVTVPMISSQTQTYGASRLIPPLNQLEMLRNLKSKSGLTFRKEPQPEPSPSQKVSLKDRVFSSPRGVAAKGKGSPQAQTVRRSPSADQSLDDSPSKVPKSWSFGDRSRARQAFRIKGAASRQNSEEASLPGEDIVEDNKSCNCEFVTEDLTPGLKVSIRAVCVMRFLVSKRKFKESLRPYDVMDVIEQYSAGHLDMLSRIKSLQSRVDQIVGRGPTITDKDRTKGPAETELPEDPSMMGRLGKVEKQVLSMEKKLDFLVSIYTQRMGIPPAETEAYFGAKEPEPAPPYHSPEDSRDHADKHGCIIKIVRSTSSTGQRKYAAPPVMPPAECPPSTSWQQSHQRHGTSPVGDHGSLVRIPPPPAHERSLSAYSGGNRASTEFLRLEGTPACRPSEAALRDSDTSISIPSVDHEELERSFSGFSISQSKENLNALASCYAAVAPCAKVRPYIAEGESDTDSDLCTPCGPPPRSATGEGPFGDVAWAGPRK
KCNQ2 block: inhibitors of rat KCNQ2 potassium channel. CHO-K1 KCNQ2, FluxOR thallium flux, 20 min; hits give low values. O88943. 310,000 tested, 1.1% active. B-score at 10 µM;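 active = fluorescence ratio B-score at most minus 3 library SDs, with starting brightness B-score within 2 library SDs, cut at about -5.5 in these data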
Numbers without * were called inactive; i = inactive; nt = not tested or not shown.

SMILES | KCNQ2 enhance | KCNQ2 block
Cn1c(=O)[nH]c(Nc2ccccc2)c([N+](=O)[O-])c1=O | 1.43 | i
Cc1nc(-c2ccccc2OC(F)(F)F)[nH]c(=O)c1Cl | nt | i
Cc1ccc(C)c(C(=O)CCC(=O)NCc2ccc(Cl)cc2)c1 | -5.95 | -5.95*
Cc1c(Cl)ccc2c(C(=O)Nc3cc(C(C)(C)C)on3)cc(-c3ccccn3)nc12 | -5.93 | -5.93*
COCCNC(=O)[C@@]1(C)C=C[C@@H](Cc2ccccc2)N1C(=O)c1ccccc1 | 0.24 | i
O=C(O)CN1CCCC1=Nc1ccccc1 | nt | i
Cc1cc(O)ccc1N1C(=O)c2cccc3cc([N+](=O)[O-])cc(c23)C1=O | nt | i
Cc1ccc(NC(=O)C2CCN(C(=O)c3ccco3)CC2)cc1C | nt | i
CC(C)CCSc1nc(N2CCOCC2)c2c(c1C#N)CC(C)(C)OC2 | -6.54 | -6.54*
OC1(c2ccc(Cl)c(Cl)c2)C[n+]2ccccc2N1Cc1ccccc1 (centres undefined) | nt | i
Cc1ccccc1CSCCNC(=O)CSCc1ccc([N+](=O)[O-])cc1 | -6.42 | -6.42*
O=C1C=CC(=O)N1N(c1ccccc1)c1ccccc1 | -6.24 | -6.24*
N#Cc1nc(Cc2cccc3ccccc23)oc1NCCCn1ccnc1 | 0.19 | i
CCOC(=O)C1=C(C)N(c2ccccc2)C(=O)/C1=C\c1cccs1 | nt | i
O=C1COc2ccc(S(=O)(=O)N3CCCCCC3)cc2N1 | 0.7 | i
COc1cc2c(C(=O)N3CCN(C)CC3)c(C)n(-c3ccccc3)c2cc1Br | nt | i
N#C/C(=C\c1cc(Br)ccc1F)C(=O)NC1CC1 | -6.1 | -6.1*
CCOC(=O)CSc1nnc(CNc2cccc(Cl)c2)n1-c1ccccc1 | -6.39 | -6.39*
CCOC(=O)C(Cc1ccccc1)C(=O)NCc1cccnc1 (centres undefined) | 0.94 | i
Cc1cc(N/N=C2\CC(C)CC(C)(C)C2)nc2ccccc12 (centres undefined) | -5.57 | -5.57*
Cc1ccc(S(=O)(=O)N2CCC(=O)N(C(COCc3ccc(C(F)(F)F)cc3)C(C)C)CC2)cc1 (centres undefined) | nt | i
O=C(CN1C(=O)NC(c2ccccc2)(c2ccccc2)C1=O)c1c[nH]c2ccccc12 | nt | i
Cc1ccc(-n2nc3c(=O)n(CCCC(=O)NCc4ccccc4Cl)nc(C)c3c2C)cc1 | nt | i
COc1ccccc1N1CCN(C(=O)c2oc3ccc(F)cc3c2C)CC1 | -6.53 | -6.53*
COC(=O)C1CN(C(=O)COc2ccccc2C)c2ccccc2O1 (centres undefined) | nt | i
SMILES | KCNQ2 enhance | KCNQ2 block
CCC(NC(=O)N(Cc1ccccc1)Cc1ccc2c(c1)OCO2)(C(F)(F)F)C(F)(F)F | -8.11 | -8.11*
CC(C)COc1ccc(C(=O)Nc2scc(-c3ccc(Cl)cc3Cl)c2C(N)=O)cc1 | -7.07 | -7.07*
CNC(=O)c1sc(-c2cccs2)nc1C | 0.63 | i
S=c1[nH]c(-c2ccc(Cl)cc2)cs1 | 19.1* | i
Cc1ccc(S(=O)(=O)n2nccc2-c2c(-c3ccc(Cl)cc3)noc2C)cc1 | nt | i
CCNc1oc(-c2cccc3ccccc23)nc1C#N | nt | i
O=C(CSc1nnc(COc2ccc(F)cc2)o1)N1CCCCC1 | 0.66 | i
Cc1cc(C)n(-c2nc3ccccc3c(=O)n2OCCOc2ccccc2)n1 | -5.6 | -5.6*
N#Cc1nc(COc2cccc(Cl)c2)oc1N1CCN(c2ccccc2)CC1 | nt | i
COc1ccc(-c2cc(C(=O)NCC3CCCO3)c3cc(C)ccc3n2)cc1 (centres undefined) | -5.58 | -5.58*
COc1ccc(NC(=O)CCCN2C(=O)C(c3ccccc3)Oc3cccnc32)cc1OC (centres undefined) | 0.35 | i
COc1cc(-c2cc(C(=O)Nc3cccc(C(C)=O)c3)c3ccccc3n2)cc(OC)c1OC | -5.61 | -5.61*
CCCCN(C)C(=O)c1oc2ccc(S(=O)(=O)N3CCCCCC3)cc2c1C | -5.63 | -5.63*
Cc1[nH]c(C)c(S(=O)(=O)NCc2ccc(OC(C)C)cc2)c1C(=O)N1CCCC1 | -5.65 | -5.65*
Cc1ncc(C[n+]2csc(CCOC(=O)CC34CC5CC(CC(C5)C3)C4)c2C)c(N)n1 | nt | i
COC(=O)c1cc(=O)n2c(sc3ccccc32)c1C#N | 2.27 | i
COc1cccc(C=O)c1OC(=O)N1CCOCC1 | nt | i
CC1CC(C)CN(c2ccc(NS(=O)(=O)c3ccccc3)cc2C(=O)O)C1 (centres undefined) | nt | i
COc1ccc(C)cc1Nc1n[n+](-c2ccccc2)c(-c2ccc(OC)c(OC)c2OC)s1 | nt | i
Cc1ccc(CNC(=O)c2sc3nc4c(c(C(F)(F)F)c3c2N)CCC4)cc1 | nt | i
